Test results: ChEMBL document CHEMBL1961873, “Compounds: GSK PKIS; Assays: Nanosyn kinase panel” (2012)

What was measured:
[1] = target: T1, Ephrin type-B receptor 2 (Homo sapiens) (UniProt P29323); settings: at 1 µM
T1 sequence (whole entry): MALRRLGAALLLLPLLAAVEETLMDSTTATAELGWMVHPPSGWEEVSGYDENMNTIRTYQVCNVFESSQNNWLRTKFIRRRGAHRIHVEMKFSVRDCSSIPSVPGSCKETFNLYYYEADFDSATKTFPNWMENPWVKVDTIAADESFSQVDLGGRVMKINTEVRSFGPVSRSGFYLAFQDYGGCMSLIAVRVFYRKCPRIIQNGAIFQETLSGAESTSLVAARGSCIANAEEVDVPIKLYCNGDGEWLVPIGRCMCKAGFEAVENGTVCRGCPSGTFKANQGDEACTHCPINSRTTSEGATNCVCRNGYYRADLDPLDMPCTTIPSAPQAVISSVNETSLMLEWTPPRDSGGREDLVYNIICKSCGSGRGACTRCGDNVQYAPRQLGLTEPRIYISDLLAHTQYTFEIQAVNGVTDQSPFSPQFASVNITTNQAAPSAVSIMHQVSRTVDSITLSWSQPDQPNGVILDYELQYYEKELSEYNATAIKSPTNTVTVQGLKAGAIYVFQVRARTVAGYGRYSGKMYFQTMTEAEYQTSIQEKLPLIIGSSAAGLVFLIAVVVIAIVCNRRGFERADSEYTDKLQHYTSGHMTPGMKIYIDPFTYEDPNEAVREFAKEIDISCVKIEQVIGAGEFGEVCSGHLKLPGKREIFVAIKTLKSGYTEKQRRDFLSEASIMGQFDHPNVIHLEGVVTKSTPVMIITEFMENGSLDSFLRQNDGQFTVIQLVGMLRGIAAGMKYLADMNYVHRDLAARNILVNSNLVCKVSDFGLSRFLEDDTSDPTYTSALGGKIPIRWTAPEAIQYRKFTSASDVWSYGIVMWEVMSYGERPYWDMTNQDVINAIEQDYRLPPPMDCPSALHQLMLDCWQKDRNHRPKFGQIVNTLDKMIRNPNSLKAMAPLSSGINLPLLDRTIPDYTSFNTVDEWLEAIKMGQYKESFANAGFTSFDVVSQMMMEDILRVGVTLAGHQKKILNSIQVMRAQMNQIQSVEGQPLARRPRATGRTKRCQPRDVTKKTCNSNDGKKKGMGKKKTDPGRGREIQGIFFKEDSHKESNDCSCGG

[2] = target: T2, Ephrin type-B receptor 3 (Homo sapiens) (UniProt P54753); settings: at 0.1 µM
T2 sequence (whole entry): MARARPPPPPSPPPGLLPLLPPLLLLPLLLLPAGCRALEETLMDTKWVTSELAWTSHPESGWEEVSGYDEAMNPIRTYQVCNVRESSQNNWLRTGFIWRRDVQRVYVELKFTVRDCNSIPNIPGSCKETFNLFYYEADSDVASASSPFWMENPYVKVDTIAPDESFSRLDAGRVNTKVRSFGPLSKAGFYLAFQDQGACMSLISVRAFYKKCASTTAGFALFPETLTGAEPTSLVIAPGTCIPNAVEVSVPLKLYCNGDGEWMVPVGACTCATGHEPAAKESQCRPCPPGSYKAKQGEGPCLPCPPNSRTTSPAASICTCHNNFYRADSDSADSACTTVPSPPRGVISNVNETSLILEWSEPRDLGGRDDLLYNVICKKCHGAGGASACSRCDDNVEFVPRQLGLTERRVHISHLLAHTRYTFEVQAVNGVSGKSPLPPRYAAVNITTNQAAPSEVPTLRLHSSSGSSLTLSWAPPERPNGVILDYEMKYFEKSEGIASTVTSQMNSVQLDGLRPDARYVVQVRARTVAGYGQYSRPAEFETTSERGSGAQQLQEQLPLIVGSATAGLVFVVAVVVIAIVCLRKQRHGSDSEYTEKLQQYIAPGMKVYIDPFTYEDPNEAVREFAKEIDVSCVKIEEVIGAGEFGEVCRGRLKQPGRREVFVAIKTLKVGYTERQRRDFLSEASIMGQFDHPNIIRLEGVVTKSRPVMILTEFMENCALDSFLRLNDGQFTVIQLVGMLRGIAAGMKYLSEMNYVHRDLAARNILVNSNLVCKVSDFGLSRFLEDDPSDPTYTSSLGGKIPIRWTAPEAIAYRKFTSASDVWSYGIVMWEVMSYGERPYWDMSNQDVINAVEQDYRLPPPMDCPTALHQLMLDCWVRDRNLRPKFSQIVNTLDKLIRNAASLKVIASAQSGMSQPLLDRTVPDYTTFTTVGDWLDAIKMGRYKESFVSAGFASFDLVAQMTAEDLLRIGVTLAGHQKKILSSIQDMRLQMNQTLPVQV

[3] = target: T2, Ephrin type-B receptor 3 (Homo sapiens); settings: at 1 µM
[4] = target: T3, Ephrin type-B receptor 4 (Homo sapiens) (UniProt P54760); settings: at 0.1 µM
T3 sequence (whole entry): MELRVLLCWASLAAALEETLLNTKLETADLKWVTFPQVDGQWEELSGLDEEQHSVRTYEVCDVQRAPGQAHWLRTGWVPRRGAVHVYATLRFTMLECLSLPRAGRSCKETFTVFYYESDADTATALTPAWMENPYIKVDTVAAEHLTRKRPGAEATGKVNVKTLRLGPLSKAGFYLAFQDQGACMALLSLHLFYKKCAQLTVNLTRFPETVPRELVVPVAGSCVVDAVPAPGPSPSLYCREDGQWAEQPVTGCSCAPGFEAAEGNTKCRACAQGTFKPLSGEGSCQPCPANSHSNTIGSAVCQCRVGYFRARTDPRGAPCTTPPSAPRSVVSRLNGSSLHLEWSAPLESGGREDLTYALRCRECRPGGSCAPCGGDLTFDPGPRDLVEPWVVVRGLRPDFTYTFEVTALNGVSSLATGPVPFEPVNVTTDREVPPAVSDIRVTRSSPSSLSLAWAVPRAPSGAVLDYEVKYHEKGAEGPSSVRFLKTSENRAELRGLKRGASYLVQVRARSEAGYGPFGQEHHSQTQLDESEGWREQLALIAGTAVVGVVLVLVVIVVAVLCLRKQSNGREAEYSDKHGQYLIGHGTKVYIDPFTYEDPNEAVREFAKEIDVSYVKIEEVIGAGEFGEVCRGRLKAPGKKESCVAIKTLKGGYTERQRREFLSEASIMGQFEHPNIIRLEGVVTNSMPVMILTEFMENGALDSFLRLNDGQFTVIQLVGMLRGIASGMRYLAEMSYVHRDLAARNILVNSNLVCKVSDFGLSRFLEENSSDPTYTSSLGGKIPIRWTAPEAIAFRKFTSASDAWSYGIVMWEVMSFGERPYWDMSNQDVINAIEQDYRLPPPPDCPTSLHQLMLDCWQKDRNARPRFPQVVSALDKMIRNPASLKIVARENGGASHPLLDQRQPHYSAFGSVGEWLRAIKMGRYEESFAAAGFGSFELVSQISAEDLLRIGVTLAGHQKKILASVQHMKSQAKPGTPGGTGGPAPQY

[5] = target: T3, Ephrin type-B receptor 4 (Homo sapiens); settings: at 1 µM
[6] = target: Receptor tyrosine-protein kinase erbB-2 (Homo sapiens) (UniProt P04626); settings: at 0.1 µM
[7] = target: Receptor tyrosine-protein kinase erbB-2 (Homo sapiens) (UniProt P04626); settings: at 1 µM
[8] = target: Receptor tyrosine-protein kinase erbB-4 (Homo sapiens) (UniProt Q15303); settings: at 0.1 µM
[9] = target: Receptor tyrosine-protein kinase erbB-4 (Homo sapiens) (UniProt Q15303); settings: at 1 µM
[10] = target: Tyrosine-protein kinase Fer (Homo sapiens) (UniProt P16591); settings: at 0.1 µM
[11] = target: Tyrosine-protein kinase Fer (Homo sapiens) (UniProt P16591); settings: at 1 µM
[12] = target: Tyrosine-protein kinase Fes/Fps (Homo sapiens) (UniProt P07332); settings: at 0.1 µM
[13] = target: Tyrosine-protein kinase Fes/Fps (Homo sapiens) (UniProt P07332); settings: at 1 µM
[14] = target: Fibroblast growth factor receptor 1 (Homo sapiens) (UniProt P11362); settings: at 0.1 µM
[15] = target: Fibroblast growth factor receptor 1 (Homo sapiens) (UniProt P11362); settings: at 1 µM
[16] = target: Fibroblast growth factor receptor 2 (Homo sapiens) (UniProt P21802); settings: at 0.1 µM
[17] = target: Fibroblast growth factor receptor 2 (Homo sapiens) (UniProt P21802); settings: at 1 µM
[18] = target: Fibroblast growth factor receptor 3 (Homo sapiens) (UniProt P22607); settings: at 0.1 µM
[19] = target: Fibroblast growth factor receptor 3 (Homo sapiens) (UniProt P22607); settings: at 1 µM
[20] = target: Fibroblast growth factor receptor 4 (Homo sapiens) (UniProt P22455); settings: at 0.1 µM;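 further: values are mean percent inhibition of FGFR4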

Chain of Tyrosine-protein kinase Fer (Homo sapiens) (P16591 whole entry, looked up): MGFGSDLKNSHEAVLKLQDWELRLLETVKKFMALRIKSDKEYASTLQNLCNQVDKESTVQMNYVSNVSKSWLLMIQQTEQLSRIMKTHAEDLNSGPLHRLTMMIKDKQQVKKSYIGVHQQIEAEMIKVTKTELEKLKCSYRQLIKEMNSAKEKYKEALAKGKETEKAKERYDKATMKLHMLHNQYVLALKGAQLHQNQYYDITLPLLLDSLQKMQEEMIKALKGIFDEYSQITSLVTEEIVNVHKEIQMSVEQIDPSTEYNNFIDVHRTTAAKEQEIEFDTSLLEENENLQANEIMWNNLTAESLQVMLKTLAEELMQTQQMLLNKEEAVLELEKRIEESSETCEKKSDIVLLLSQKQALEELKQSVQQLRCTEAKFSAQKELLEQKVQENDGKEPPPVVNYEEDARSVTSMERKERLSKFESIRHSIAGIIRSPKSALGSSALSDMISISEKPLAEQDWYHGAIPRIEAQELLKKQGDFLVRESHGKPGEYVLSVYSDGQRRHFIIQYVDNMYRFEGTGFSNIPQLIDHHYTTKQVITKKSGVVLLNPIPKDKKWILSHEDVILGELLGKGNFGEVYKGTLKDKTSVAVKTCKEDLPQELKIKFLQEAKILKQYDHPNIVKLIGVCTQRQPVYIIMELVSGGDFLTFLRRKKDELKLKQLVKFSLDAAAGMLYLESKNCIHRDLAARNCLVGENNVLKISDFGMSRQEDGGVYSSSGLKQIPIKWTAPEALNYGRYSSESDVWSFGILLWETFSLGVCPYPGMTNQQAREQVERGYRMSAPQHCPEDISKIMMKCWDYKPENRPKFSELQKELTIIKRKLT
Chain of Receptor tyrosine-protein kinase erbB-2 (Homo sapiens) (P04626 whole entry): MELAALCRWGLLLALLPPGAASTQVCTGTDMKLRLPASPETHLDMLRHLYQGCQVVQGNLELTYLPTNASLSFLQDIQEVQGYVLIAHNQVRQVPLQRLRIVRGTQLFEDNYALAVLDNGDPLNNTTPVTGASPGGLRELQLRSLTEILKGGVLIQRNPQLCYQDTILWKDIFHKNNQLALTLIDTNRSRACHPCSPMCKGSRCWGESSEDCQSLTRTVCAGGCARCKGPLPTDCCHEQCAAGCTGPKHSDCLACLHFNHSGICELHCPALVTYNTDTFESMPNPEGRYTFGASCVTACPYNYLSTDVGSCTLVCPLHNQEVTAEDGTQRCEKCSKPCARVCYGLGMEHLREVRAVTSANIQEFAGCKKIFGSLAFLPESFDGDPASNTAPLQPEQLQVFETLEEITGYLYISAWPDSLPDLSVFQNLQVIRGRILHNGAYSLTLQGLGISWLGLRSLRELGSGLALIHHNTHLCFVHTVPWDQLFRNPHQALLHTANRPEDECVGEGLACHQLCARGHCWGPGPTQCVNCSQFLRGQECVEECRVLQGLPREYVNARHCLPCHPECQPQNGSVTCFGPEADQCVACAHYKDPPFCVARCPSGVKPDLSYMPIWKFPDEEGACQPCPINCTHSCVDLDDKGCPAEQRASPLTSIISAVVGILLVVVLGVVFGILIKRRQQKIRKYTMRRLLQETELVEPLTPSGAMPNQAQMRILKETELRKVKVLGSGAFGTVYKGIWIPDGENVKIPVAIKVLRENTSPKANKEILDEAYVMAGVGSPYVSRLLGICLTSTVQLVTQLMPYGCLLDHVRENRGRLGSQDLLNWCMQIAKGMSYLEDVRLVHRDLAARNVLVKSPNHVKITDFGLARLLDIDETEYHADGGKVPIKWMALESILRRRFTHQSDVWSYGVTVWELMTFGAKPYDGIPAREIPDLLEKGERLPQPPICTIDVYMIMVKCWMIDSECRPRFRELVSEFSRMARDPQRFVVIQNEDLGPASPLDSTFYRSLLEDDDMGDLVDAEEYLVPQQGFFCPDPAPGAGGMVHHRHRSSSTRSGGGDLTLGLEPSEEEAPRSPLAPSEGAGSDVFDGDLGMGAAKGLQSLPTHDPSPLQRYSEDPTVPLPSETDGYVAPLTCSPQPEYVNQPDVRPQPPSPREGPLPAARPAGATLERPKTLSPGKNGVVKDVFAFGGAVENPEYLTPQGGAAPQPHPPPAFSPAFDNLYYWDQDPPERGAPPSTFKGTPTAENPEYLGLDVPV
Chain of Fibroblast growth factor receptor 2 (Homo sapiens) (P21802 22-821 limits assumed): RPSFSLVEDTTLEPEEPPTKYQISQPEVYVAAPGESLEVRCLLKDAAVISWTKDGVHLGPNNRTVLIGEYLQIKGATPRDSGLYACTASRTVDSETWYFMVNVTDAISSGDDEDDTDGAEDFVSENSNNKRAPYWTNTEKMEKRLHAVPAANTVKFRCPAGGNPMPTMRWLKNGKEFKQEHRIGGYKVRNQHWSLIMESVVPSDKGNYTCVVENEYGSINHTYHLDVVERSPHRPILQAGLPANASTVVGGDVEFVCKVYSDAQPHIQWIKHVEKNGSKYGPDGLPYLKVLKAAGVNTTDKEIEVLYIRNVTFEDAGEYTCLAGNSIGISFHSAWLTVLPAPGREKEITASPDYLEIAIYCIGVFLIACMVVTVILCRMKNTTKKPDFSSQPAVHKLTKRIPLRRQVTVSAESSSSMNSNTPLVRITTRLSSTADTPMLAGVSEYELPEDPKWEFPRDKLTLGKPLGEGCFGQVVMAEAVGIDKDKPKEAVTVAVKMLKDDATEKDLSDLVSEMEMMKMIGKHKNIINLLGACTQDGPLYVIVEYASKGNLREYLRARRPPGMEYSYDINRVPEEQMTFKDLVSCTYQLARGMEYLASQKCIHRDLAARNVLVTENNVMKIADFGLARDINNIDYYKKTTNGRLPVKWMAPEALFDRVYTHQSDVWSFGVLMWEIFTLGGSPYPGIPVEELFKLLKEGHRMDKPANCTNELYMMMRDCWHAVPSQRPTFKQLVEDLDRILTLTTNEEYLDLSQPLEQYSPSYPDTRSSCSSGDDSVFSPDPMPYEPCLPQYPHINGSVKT
Chain of Receptor tyrosine-protein kinase erbB-4 (Homo sapiens) (Q15303 whole entry): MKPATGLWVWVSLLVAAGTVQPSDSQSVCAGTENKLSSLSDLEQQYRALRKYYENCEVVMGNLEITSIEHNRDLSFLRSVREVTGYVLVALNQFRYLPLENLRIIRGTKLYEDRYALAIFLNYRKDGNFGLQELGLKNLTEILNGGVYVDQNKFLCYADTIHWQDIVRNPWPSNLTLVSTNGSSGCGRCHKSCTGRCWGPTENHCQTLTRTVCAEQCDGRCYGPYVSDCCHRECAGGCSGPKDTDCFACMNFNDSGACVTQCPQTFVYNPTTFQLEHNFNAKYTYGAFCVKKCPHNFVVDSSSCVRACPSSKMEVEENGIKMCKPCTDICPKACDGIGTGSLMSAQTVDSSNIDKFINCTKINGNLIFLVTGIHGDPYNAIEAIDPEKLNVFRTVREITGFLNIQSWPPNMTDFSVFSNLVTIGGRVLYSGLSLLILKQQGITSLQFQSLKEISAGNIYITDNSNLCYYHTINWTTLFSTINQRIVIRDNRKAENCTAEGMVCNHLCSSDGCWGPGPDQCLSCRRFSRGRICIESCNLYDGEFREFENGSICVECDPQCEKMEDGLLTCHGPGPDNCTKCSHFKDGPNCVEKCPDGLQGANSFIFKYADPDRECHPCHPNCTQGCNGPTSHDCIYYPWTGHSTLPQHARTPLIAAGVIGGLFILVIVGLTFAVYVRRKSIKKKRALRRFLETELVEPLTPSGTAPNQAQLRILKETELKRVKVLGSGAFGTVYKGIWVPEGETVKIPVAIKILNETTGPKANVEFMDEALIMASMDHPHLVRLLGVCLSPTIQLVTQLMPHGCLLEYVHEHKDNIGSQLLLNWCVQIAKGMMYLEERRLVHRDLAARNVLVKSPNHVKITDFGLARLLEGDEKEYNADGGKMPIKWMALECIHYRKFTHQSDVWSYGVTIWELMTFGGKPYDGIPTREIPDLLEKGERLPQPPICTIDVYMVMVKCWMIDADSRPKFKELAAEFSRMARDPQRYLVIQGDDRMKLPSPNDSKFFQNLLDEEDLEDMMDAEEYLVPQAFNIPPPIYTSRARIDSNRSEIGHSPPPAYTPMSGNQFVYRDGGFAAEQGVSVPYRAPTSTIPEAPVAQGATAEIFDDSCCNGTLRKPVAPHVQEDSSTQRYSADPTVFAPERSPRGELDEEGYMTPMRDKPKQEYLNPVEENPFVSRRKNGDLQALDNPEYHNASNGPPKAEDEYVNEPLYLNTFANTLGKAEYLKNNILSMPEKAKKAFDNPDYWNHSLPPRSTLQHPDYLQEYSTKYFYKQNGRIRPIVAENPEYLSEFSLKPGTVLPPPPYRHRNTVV
Chain of Tyrosine-protein kinase Fes/Fps (Homo sapiens) (P07332 whole entry): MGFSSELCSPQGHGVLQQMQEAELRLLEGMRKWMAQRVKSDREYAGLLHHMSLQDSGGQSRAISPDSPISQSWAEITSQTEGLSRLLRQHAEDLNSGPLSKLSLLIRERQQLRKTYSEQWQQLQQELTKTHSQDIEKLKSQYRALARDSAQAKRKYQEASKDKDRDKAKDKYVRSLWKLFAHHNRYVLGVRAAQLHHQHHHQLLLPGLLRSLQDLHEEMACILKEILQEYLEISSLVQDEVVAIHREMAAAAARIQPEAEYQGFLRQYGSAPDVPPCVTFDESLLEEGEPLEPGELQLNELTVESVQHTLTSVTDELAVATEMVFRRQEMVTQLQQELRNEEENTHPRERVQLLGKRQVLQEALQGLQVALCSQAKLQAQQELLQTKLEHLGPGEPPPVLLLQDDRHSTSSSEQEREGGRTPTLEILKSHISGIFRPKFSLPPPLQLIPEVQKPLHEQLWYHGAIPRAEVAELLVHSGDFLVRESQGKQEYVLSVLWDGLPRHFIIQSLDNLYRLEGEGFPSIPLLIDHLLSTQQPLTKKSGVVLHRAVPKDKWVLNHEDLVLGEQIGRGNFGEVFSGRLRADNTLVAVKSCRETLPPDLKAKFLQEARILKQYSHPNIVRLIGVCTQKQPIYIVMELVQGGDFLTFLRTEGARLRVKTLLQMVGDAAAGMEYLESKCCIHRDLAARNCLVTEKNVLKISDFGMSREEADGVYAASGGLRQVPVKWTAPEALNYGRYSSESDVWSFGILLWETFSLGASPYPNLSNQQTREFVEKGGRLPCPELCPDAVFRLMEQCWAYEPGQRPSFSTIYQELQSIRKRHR

SMILES	inhibition [1]	inhibition [2]	inhibition [3]	inhibition [4]	inhibition [5]	inhibition [6]	inhibition [7]	inhibition [8]	inhibition [9]	inhibition [10]	inhibition [11]	inhibition [12]	inhibition [13]	inhibition [14]	inhibition [15]	inhibition [16]	inhibition [17]	inhibition [18]	inhibition [19]	inhibition [20]
NCc1ccc(-c2nc(-c3ccc(Cl)c(O)c3)c(-c3ccncc3)[nH]2)cc1	8.63%	5.47%	12.8%	3.82%	9.77%	-0.58%	-0.9%	11.1%	28.9%	0.8%	2.5%	0.2%	1.79%	-0.32%	1.38%	-0.38%	6.76%	0.23%	5.11%	-5.87%
O=C1Nc2ccc(C(=O)c3ccco3)cc2C1=Cc1cc(Cl)c(O)c(Cl)c1	15%	4.56%	5.53%	3.11%	2.52%	0.77%	4.54%	12.2%	15.8%	2.31%	11.5%	1.95%	2.89%	3.35%	8.23%	6.09%	25.8%	9.26%	19.1%	2.69%
O=C1NC(=O)C(N2CCc3ccccc32)=C1c1ccc(Cl)cc1	12.6%	7.43%	6.04%	3.92%	1.54%	0.97%	-4.09%	8.85%	24%	2.88%	6.71%	4.08%	7.35%	5.27%	13%	6.84%	14%	8.07%	11.6%	-1.04%
COc1ccc(COc2ccc(Cc3cnc(N)nc3N)cc2OC)cc1	8.3%	-1.18%	-4.82%	0.94%	3.27%	-1.55%	-2.79%	3.15%	3.43%	2.14%	2.33%	1.72%	2.24%	1.78%	2.1%	1.46%	6.83%	2.29%	0.98%	3.95%
Nc1nc(-c2ccc3c(c2)C(=Cc2cc(Br)c(O)c(Br)c2)C(=O)N3)cs1	-1.17%	-1.61%	-4.71%	-0.3%	-2.45%	-4.27%	2.84%	-6.34%	-0.4%	5.18%	3.05%	-2.93%	-3.65%	-5.75%	-1.36%	-1.12%	1.88%	-0.11%	1.45%	-4.66%
CC1=C(C(=O)Nc2ccc3[nH]ncc3c2)C(c2ccc3ccccc3c2)CC(=O)N1 (stereo not given)	8.42%	4.2%	4.54%	3.21%	3.76%	0.89%	2.88%	12.7%	39.6%	2.1%	7.14%	1.76%	2.99%	1.46%	13.2%	5.6%	31.6%	9.54%	22.8%	0.62%
